# Reference: PubChem BioAssay
# Values without a mark were called inactive. For some of these results: Results with a measured potency or affinity are listed apart. The source made the active and inactive calls. Unless noted, the rule behind the calls is not given here.
# What was measured:
# [1] = antimalarial activity against Dd2 strain (AID 2302;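 active = growth inhibition above 50% at the single 2 µM test dose, taken to imply half-maximal potency below 2 µM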;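 note: 0% = DMSO untreated growth and 100% = chloroquine plus artemisinin killed control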); details: P. falciparum Dd2 in RBCs, LDH growth readout, 72 h; at 2 µM; hits give high values
# [2] = HepG2 cytotoxicity, primary screen, cytotoxicity control for P. falciparum antimalarial project, cell-based, ATP luminescence (AID 2303;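 active = inhibition above 50%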;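 note: 0% = DMSO wells and 100% = digitonin-killed cells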); details: HepG2 viability, 24-48 h, at 10 µM, hits give high values
# [3] = target: L-lactate dehydrogenase (Plasmodium falciparum (isolate CDC / Honduras)) (UniProt Q27743); assay: PfLDH activity inhibition – cell lysate, 3D7 strain, counter-screen for P. falciparum growth inhibition project (AID 2304);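 note: 0% = vehicle and 100% = reference inhibitor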; details: P. falciparum 3D7 crude extract, LDH APAD/NBT absorbance; at 2 µM; hits give high values
# [4] = inhibition of 3D7 malaria parasite growth – strain 3D7 (AID 2306);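 note: 0% = DMSO wells and 100% = chloroquine plus artemisinin control wells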; details: P. falciparum 3D7 erythrocytic growth, LDH absorbance, 72 h; at 2 µM; hits give high values
# [5] = target: Calcium-dependent protein kinase 1 (Plasmodium falciparum (isolate 3D7)) (UniProt P62344); assay: PfCDPK1 kinase inhibitors, biochemical, TCAMS library (AID 1159585; cut-off not given, nearly all actives have IC50 up to about 0.98 µM;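 note: inhibitors leave more ATP so luminescence rises with inhibition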); details: recombinant PfCDPK1, Kinase-Glo ATP depletion luminescence
# [6] = target: Plasmodium falciparum protein kinase 6 (PK6, PF3D7_1337100) (UniProt Q8IDW1); assay: PfPK6 kinase inhibitors, biochemical, TCAMS library (AID 1159586); details: recombinant PfPK6, Kinase-Glo ATP depletion luminescence
# [7] = target: Protein kinase 7 (PK7), Plasmodium falciparum 3D7 (PF3D7_0213400) (UniProt Q7YTF7); assay: inhibition of Plasmodium PK7 catalytic activity – biochemical, TCAMS antimalarial set, Kinase-Glo luminescence (AID 1159587); details: recombinant PfPK7, Kinase-Glo ATP depletion luminescence
# [8] = target: Calcium-dependent protein kinase 4 (Plasmodium falciparum (isolate 3D7)) (UniProt Q8IBS5); assay: PfCDPK4 kinase inhibitors, biochemical, TCAMS library (AID 1159588; cut-off not given, nearly all actives have IC50 up to about 0.91 µM); details: recombinant PfCDPK4, Kinase-Glo ATP depletion luminescence
# Sequence of Calcium-dependent protein kinase 4 (Plasmodium falciparum (isolate 3D7)) (Q8IBS5 whole entry, looked up): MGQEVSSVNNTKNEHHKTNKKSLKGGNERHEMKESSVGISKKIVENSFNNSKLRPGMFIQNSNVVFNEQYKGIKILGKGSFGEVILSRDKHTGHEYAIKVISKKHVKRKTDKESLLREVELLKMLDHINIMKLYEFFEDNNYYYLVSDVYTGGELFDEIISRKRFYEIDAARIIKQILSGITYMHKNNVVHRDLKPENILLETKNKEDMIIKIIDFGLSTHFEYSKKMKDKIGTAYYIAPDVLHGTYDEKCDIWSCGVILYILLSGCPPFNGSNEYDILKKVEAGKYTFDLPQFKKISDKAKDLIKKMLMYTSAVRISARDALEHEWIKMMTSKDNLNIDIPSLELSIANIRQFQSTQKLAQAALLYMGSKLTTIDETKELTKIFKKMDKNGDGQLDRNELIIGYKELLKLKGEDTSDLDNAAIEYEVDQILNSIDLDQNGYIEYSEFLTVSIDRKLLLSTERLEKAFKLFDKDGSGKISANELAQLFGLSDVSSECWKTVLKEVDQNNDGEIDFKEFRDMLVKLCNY
# Sequence of L-lactate dehydrogenase (Plasmodium falciparum (isolate CDC / Honduras)) (Q27743 whole entry, looked up): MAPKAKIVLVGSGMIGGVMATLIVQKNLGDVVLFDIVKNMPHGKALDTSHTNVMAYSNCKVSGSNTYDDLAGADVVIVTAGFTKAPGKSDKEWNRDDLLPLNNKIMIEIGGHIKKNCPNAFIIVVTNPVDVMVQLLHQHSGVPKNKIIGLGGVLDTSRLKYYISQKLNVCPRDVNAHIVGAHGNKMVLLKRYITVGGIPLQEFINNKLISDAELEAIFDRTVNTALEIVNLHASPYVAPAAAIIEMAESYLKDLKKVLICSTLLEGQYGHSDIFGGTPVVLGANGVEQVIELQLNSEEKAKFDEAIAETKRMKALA
# Sequence of Calcium-dependent protein kinase 1 (Plasmodium falciparum (isolate 3D7)) (P62344 whole entry, looked up): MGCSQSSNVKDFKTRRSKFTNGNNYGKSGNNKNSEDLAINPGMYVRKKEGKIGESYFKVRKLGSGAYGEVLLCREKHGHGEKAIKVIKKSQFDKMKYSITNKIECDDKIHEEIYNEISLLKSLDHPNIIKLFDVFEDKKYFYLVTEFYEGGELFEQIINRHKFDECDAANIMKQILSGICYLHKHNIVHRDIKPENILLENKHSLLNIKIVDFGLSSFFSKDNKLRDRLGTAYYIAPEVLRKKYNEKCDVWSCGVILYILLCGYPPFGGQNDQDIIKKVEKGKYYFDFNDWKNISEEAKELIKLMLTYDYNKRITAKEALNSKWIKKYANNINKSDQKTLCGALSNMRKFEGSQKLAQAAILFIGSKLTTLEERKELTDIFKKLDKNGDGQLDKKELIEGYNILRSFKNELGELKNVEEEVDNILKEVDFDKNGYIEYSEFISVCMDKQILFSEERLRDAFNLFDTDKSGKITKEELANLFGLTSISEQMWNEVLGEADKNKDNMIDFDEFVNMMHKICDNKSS
# Sequence of Plasmodium falciparum protein kinase 6 (PK6, PF3D7_1337100) (Q8IDW1 1-305): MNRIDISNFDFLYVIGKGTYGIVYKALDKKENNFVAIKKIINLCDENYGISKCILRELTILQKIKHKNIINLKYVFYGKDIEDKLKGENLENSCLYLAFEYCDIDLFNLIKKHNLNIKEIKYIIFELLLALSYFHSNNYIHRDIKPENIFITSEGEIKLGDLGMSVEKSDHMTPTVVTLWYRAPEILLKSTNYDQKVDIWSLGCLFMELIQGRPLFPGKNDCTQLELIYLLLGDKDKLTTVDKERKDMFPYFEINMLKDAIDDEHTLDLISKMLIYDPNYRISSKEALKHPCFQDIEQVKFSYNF
# Sequence of Protein kinase 7 (PK7), Plasmodium falciparum 3D7 (PF3D7_0213400) (Q7YTF7 1-343): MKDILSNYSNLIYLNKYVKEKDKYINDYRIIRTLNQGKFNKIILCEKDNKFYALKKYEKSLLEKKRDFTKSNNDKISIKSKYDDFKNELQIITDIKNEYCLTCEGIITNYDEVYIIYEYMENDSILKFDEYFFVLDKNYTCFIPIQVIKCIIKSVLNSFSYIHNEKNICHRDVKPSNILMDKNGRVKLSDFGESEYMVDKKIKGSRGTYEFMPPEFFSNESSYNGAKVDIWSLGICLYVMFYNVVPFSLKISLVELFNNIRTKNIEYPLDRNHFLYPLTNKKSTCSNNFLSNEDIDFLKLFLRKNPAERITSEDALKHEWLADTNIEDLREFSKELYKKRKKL
SMILES,growth inhibition [1],inhibition [2],inhibition [3] [%],growth inhibition [4],outcome [5],outcome [6],outcome [7],outcome [8]
COc1ccc(CCNCCCCCCNCCCc2ccc(Cl)cc2)cc1OC,2%,36%,1,96% (active),inactive,inactive,inactive,inactive
O=C(Nc1cccc(-c2ccc(-c3nc4ccc(C(F)(F)F)cc4[nH]3)cc2)c1)c1csnn1,93% (active),23%,3,98% (active),inactive,inactive,inactive,inactive
O=C(NCCCCN1CCC(c2ccc3c(c2OCCCO)CCCC3)CC1)c1ccc(-c2ccc(C(F)(F)F)cc2)cc1,53% (active),98% (active),1,83% (active),inactive,inactive,inactive,inactive
Cc1[nH]c2c(NCc3ccc(F)cc3)nccc2c1C,-3%,63% (active),-3,83% (active),inactive,inactive,inactive,inactive
CC(C)c1ccc(-c2nc3ncc(Cl)cc3[nH]2)cc1,77% (active),3%,-2,87% (active),inactive,inactive,inactive,inactive
CC(Cc1ccc(CNC(=O)c2ccc(CC(C)NCCc3cccc(Cl)c3)cc2)cc1)NCCc1cccc(Cl)c1 (stereo not drawn),66% (active),99% (active),-2,99% (active),inactive,inactive,inactive,inactive
CC(Oc1ccc(C(=O)c2ccc(F)cc2)cc1)C(=O)N1CCc2ccccc21 (stereo not drawn),95% (active),9%,1,95% (active),inactive,inactive,inactive,inactive
COc1ccccc1CCNc1nc(C)cc(N[C@@H](Cc2ccccc2)C(=O)NCc2cccc(F)c2)n1,86% (active),31%,-2,99% (active),inactive,inactive,inactive,inactive
CCc1cc(NCc2ccncc2)nc(Nc2ccc(F)cc2)n1,17%,8%,0,92% (active),inactive,inactive,inactive,inactive
CNCCNC(=O)C1Cc2c([nH]c3c(C)cccc23)C(c2ccc(Cl)c(Cl)c2)N1 (stereo not drawn),60% (active),13%,-5,102% (active),inactive,inactive,inactive,inactive
O=C(NCCCCNCC(Cc1cccc(O)c1)c1ccccc1)c1ccc(NC(=O)c2ccc(Cl)cc2)cc1 (stereo not drawn),1%,-1%,2,96% (active),inactive,inactive,inactive,inactive
CCC1(C)CC(CCNCc2ccccc2O)(c2ccccc2OC)CCO1 (stereo not drawn),93% (active),10%,-2,94% (active),inactive,inactive,inactive,inactive
CC[C@H]1CN(Cc2ccccc2Br)CC[C@H]1CCCc1ccnc2ccc(O)cc12,2%,12%,-4,86% (active),inactive,inactive,inactive,inactive
O=C(NC1CCCCC1)N(Cc1cccc(-c2cccc(CNC3CCCC3)c2)c1)C1CCN(Cc2ccccc2)CC1,90% (active),64% (active),-7,96% (active),inactive,inactive,inactive,inactive
Nc1nccc2ccc(-c3cccc4ncccc34)cc12,94% (active),40%,-1,98% (active),inactive,inactive,inactive,inactive
CN1CCN(c2nsc3ccc(-c4ccc(OCCN5CCCC5)cc4)cc23)CC1,99% (active),57% (active),6,102% (active),inactive,inactive,inactive,inactive
Oc1ccccc1N1CCN(c2ccc(-c3nc4ccccc4[nH]3)cn2)CC1,50% (active),-12%,-2,97% (active),inactive,inactive,inactive,inactive
CN(C)CCNC(=O)[C@H](CC1CCCCC1)NC(=O)c1ccc(O)c(-c2ccc(Cl)c(Cl)c2)c1,97% (active),0%,-4,98% (active),inactive,inactive,inactive,inactive
O=C(Nc1ccc(C(F)(F)F)cc1)c1ccc(S(=O)(=O)NCC2CCCN(CC3CCCCC3)C2)cc1 (stereo not drawn),-6%,44%,-7,93% (active),inactive,inactive,inactive,inactive
Cc1ccc(Nc2nccc(NCC(O)c3ccc(C(F)(F)F)cc3)n2)cc1 (stereo not drawn),100% (active),53% (active),-7,100% (active),inactive,inactive,inactive,inactive
O=C(/C=C/c1ccc(Cl)cc1)NCCCCCN1CCCC(C(=O)Nc2ccc(Cl)c(Cl)c2)C1 (stereo not drawn),3%,27%,-3,96% (active),inactive,inactive,inactive,inactive

SMILES,growth inhibition [1],inhibition [2],inhibition [3] [%],growth inhibition [4],outcome [5],outcome [6],outcome [7],outcome [8]
Cc1c(Cc2ccccc2Cl)cnc2nc(N)nc(N)c12,96% (active),67% (active),-2,91% (active),inactive,inactive,inactive,inactive
CC(C)CCN1C(=O)C(NC(=O)Oc2ccccc2)C(=O)N(CC23CC4CC(CC(C4)C2)C3)c2ccccc21 (stereo not drawn),4%,3%,0,95% (active),inactive,inactive,inactive,inactive
Cc1ccc2c(NN=Cc3ccc(Cl)cc3)cc(C)nc2c1,34%,-1%,-2,100% (active),inactive,inactive,inactive,inactive
COc1ccc(CCNc2nc(N)c3cc(OC)c(OC)cc3n2)cc1,1%,16%,-1,100% (active),inactive,inactive,inactive,inactive
O=S1C(Cl)=C(c2ccc(Cl)cc2)c2ccc(Cl)cc21 (stereo not drawn),99% (active),33%,1,91% (active),inactive,inactive,inactive,inactive
CCCCCCNc1cc(C)nc2ccc(OC)cc12,94% (active),19%,-2,100% (active),inactive,inactive,inactive,inactive
N[C@@H](CCNCc1ccc(-c2cccnc2)cc1)Cc1ccc(F)c(F)c1,57% (active),45%,2,98% (active),inactive,inactive,inactive,inactive
CCCCCCN1CCCN(Cc2ccc(C(=O)Nc3ccc(CCC)cc3)cc2)CC1,56% (active),45%,-3,92% (active),inactive,inactive,inactive,inactive
CN1CCN(CCCN(Cc2csc(-c3ccc(CNCc4ccccc4)cc3)n2)S(=O)(=O)c2ccccc2Cl)CC1,81% (active),13%,-5,93% (active),inactive,inactive,inactive,inactive
CN1CCC(C(=O)Nc2cccc(-c3ccc(-c4nc5ccc(C(F)(F)F)cc5[nH]4)cc3)c2)CC1,99% (active),38%,-4,100% (active),inactive,inactive,inactive,inactive
OC(CN1CCN(Cc2ccccc2)CC1)Cn1c(-c2ccccc2)c(-c2ccccc2)c2ccccc21 (stereo not drawn),97% (active),-3%,-3,98% (active),inactive,inactive,inactive,inactive
COc1ccc(C(=O)Nc2ccc3nc(N4CCCCC4)cc(C)c3c2)cc1OC,7%,15%,3,92% (active),inactive,inactive,inactive,inactive
O=C(NCCCCN1CCC[C@@H]2c3cccc(O)c3CC[C@@H]21)c1ccc(-c2ccccc2)cc1,4%,18%,3,93% (active),inactive,inactive,inactive,inactive
Cc1cc(NC(=O)NCCN2CCC(NS(=O)(=O)c3ccc(C(F)(F)F)cc3)C2)c2ccccc2n1 (stereo not drawn),39%,15%,-3,96% (active),inactive,inactive,inactive,inactive
CN(CCCNC(=S)NC12CC3CC(CC(C3)C1)C2)CCCNc1ccnc2cc(Cl)ccc12,98% (active),73% (active),8,100% (active),inactive,inactive,inactive,inactive
Nc1cccc(CNCc2ccc(-c3ccc(-c4nc5ccc(C(F)(F)F)cc5[nH]4)s3)cc2)c1,98% (active),28%,-2,102% (active),inactive,inactive,inactive,inactive
Cc1cc(C(F)(F)F)cc(-n2ncc(-c3ccc(C(=O)NCCNCc4ccccc4)cc3)c2N)n1,9%,98% (active),-1,91% (active),inactive,inactive,inactive,inactive
Cc1[nH]c(C)c(-c2ccc(-c3ccccc3F)nc2)c(=O)c1Br,97% (active),2%,-3,97% (active),inactive,inactive,inactive,inactive
O=C(NCCNc1noc(-c2sccc2Br)n1)c1ccc(Cl)cc1,1%,-5%,2,93% (active),inactive,inactive,inactive,inactive
N#Cc1cccc(CNC(=O)c2cccc(Nc3ccnc4ccc(F)cc34)c2)c1,26%,-1%,0,87% (active),inactive,inactive,inactive,inactive
